About 83,000 compounds went through this panel and 20% of them were active in at least one assay; those are over-represented in the sample as a whole.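 Negative percent growth values reflect cell death: -40 means 40% of the cells present at the start died, and -100 means all died.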 Unmarked numbers belong to inactive results. Calls of active or inactive are those of the source. How the source made its calls: active means growth percent below 10; inactive means the rest.
System: MDA-MB-468 breast
Test: NCI-60 one-dose screen, 48 h (100 = growth as untreated, 0 = no growth, -100 = all killed)
Settings: 10 µM unless noted

SMILES | growth
C=CC[N+]1(CCO)CCN=C1CCCCCCCCCCCCC (configuration not stated) | -78.3% (active)
CCOC(=O)n1cc(-c2nonc2-c2cn(C)c3ncccc23)c2cc(F)ccc21 | -7.17% (active)
Cc1nc(Nc2cccc(NC(=O)Nc3ccc(Cl)cc3)c2)c2ccccc2n1 | 75%
C[C@@H]1CCC[C@H]1CC(N)C(=O)O (some centres not stated) | 92.8%
Cc1ccc(C)c(COc2cc(NC(=O)c3ccc4c(c3)OCO4)ccc2N(C)S(C)(=O)=O)c1 | -29.6% (active)
Cc1cc(C)c2c(NC(=O)Nc3ccc(Cl)c(Cl)c3)n[nH]c2n1 | 109%
Cc1nc2ccc(Nc3nc(N4CCOCC4)nc(N4CCN(C)CC4)n3)cc2n1Cc1ccccc1 | 66.8%
O=[N+]([O-])c1ccc(N/N=C\c2cc(Cl)ccc2O)nc1 | -2.47% (active)
CC(=O)OC[C@]12CC[C@@H](c3cn(Cc4ccc(Cn5cc([C@@H]6CC[C@]7(COC(C)=O)CC[C@]8(C)[C@H](CC[C@@H]9[C@@]%10(C)CC[C@H](OC(C)=O)C(C)(C)[C@@H]%10CC[C@]98C)[C@@H]67)nn5)cc4)nn3)[C@@H]1[C@H]1CC[C@@H]3[C@@]4(C)CC[C@H](OC(C)=O)C(C)(C)[C@@H]4CC[C@@]3(C)[C@]1(C)CC2 | 102%
Cc1ccc(C(=O)Nc2ccc(CNCCN3CCOCC3)c(C(F)(F)F)c2)cc1C#Cc1cnc2cccnn12 | -21% (active)
CC1CCC(C(C)C)C(NNC(N)=O)C1 (configuration not stated) | 94.9%
OC(c1ccccn1)C(O)c1ccccn1 (configuration not stated) | 113%

Reference: PubChem BioAssay (NCI)
